Out of some 69,000 compounds screened, about 8,600 (12%) showed an effect of 50% or more. The full list was thinned out, with strong results kept by preference.

The assay has as its system Plasmodium berghei. The assay can be described thus: Screen against P. berghei liver stage (PbLuc), transformed with Luciferase, at 10uM. It is filed as functional, HepG2. To be noted: tested at 10 uM.
For `O=C([C@H]1C[C@H]2OCC[C@H]2N(Cc2cccnc2)C1)N1CCCO1`, the INHIBITION is reported as 38.1%. For `Cn1ncnc1-c1ccnc(NCc2ccncc2)n1` the value was 14.5%; for `CNC(=O)[C@@H]1C[C@H]2CN(C(=O)c3ccco3)C[C@H]2N1C(C)C`, 16.4%. The value for `O=C(c1cccc(Cl)c1)N1CCCn2c(CN3CCCCC3)nnc2C1` was 55.2%; that for `c1ccc2c(OCCN3CCn4c(nnc4C4CC4)C3)cccc2c1` was 21.5%; that for `CCCc1ccc(S(=O)(=O)NCCNC(=O)c2ccoc2)cc1` was 5.05%. For `Cc1nn(C)c2c(=O)n(Cc3ccc(Cl)cc3)nnc12` the value was 48.25%; for `CC(NCc1ccsc1)c1ccc2c(c1)NC(=O)CO2` (centres undefined), 22.15%. In the case of `Cn1ccc(C(=O)N2CCC(c3cc(CCO)n(C)n3)C2)n1` (centres undefined), the INHIBITION is given as -3.94%. With `CS(=O)(=O)CCCSc1cccc(C#N)c1`, the INHIBITION is recorded as -9.08%. For `Cc1cc(N(C)Cc2snnc2C)nc(-c2cccnc2)n1` the value was -26.2%. For `Cc1cccc(NC(=O)c2cccc(OCc3nnnn3C)c2)n1` the value was 60%; for `N#Cc1cccc(NC(=O)N2CCC3(CCC(=O)N(C4CC4)C3)CC2)c1`, 19.5%. The value for `Cc1cnc(N2CC[C@H]3[C@@H]2CCC(=O)N3c2cccnc2)nc1` was 37.1%. As for `O=C(CC1CCCC1)N1CCCC1c1ccc(CN2CCOCC2)cn1` (centres undefined), the INHIBITION is recorded as 30.25%. For the molecule `Cn1cc(NC(=O)Nc2ccc3c(c2)OCO3)cn1`, the INHIBITION is recorded as 24%. Consider `Cc1nc(CN(C)c2nc3c(cnn3C(C)(C)C)c(=O)[nH]2)cs1`, for which the INHIBITION came to 36.2%.

Take `CCn1cc(CNC(=O)CCn2ncc3c(Cl)cccc32)cn1`: the INHIBITION is on record as 54.9%. For the molecule `Cc1ccc(-c2noc(CN3CCC(c4ccn[nH]4)CC3)n2)cc1`, the INHIBITION stood at 12.8%. For `COCc1noc(CN2CC(Cc3ccccc3)CC2=O)n1` (centres undefined) the value was -23.3%; for `CC(C)C(C(=O)N1CCC(N(C)c2cccnn2)CC1)n1cncn1` (centres undefined), 36.9%. The value for `Cc1cc(CN(C)S(=O)(=O)N2CCCC2c2ccc(C)o2)no1` (centres undefined) was 31.9%.

Regarding `Cn1cccc1C(=O)N1C[C@@H](OCc2cccnc2)[C@H]2OCCC[C@H]21`, the INHIBITION was found to be 41.3%.

For `COC1CCN(C(=O)C2CCCC2)CC(=O)N(C)c2ccccc21` (centres undefined), the INHIBITION turned out to be 33.6%. For `O=C(CCN1C(=O)CCC1=O)Nc1cnn(-c2ccccc2Cl)c1` the value was 28.5%; for `O=C([C@@H]1CCO[C@@H]2CCN(CC3CCOCC3)C[C@H]21)N1CCCO1`, 34.4%; for `O=C(O)C1CCCN1c1nc(C2CC2)cc(C(F)(F)F)n1` (centres undefined), 14.3%. For `OCC1N(Cc2ccc(F)cc2)C2CCC1(O)CC2` (centres undefined) the value was 39.6%; for `COc1ncccc1CNC(=O)Nc1ccc(N(C)C)nc1`, 15.6%.

For `Cc1cccc(OCCC(=O)N2CCCN(CC(N)=O)CC2)c1C`, the INHIBITION amounted to 55.9%. The value for `c1ccc(CN2CCC(NCCc3ccc4c(c3)CCO4)CC2)nc1` was 25.7%.

In the case of `CCNC(=O)c1ccc2c(c1)nc1n2CCN(C(C)C)C1`, the INHIBITION worked out at -17.2%. The value for `O=C(Cc1cccnc1)NC1CCCN(CCCc2ccccc2)C1` (centres undefined) was 8.99%; that for `CC(C)CN1CC(C(=O)NCc2ccnc(-n3cccn3)c2)CC1=O` (centres undefined) was 27.357%; that for `O=C(CC1CCC2(CC1)CCN(Cc1cccnc1)CC2)N1CC=CC1` was -4.32%.

With `CN1CCN(Cc2cn3c(n2)CN(Cc2ccncc2)CC3)CC1`, the INHIBITION is 82.9%. As for `Cc1noc(C)c1C(=O)N(C)C(C)c1ccncc1` (centres undefined), the INHIBITION is 17.5%. The value for `CSc1ccc(NCc2csc(CS(C)(=O)=O)n2)cc1F` was 17%. In the case of `CN(Cc1nnc(C2CC2)n1C)C1CCN(Cc2nccn2C)C1` (centres undefined), the INHIBITION is on record as 21.6%. Take `CCN(CC1CCOC1)C(=O)Nc1ccc(N2CCOCC2)nc1` (centres undefined): the INHIBITION amounted to 36.05%.

As for `COc1nn(C)c2c1CCCN(C(=O)c1ccsc1)C2`, the INHIBITION came to -15.7%. For `COc1ncccc1CN1C[C@@H]2CN(c3ncccn3)C[C@@H]2C1` the value was 47.4%; for `CC(=O)Nc1ncc(S(=O)(=O)N2CCC(C)CC2)s1`, 61.2%; for `CC(C)c1noc(-c2ccc(N(C)C3CCOCC3)nc2)n1`, -61.1%. For `Cc1cnc2c(C(=O)N(C)Cc3cc(C4CC4)[nH]n3)cnn2c1` the value was 21.8%; for `CCc1nc2c(NCC3COc4ccccc4C3)ncnc2o1` (centres undefined), 91.5%; for `O=C(NC1=NCCCN1c1ccc(Cl)cc1)c1cccc(Cl)c1`, 15.1%. The value for `COc1ccc(C(=O)N2CC(=O)N(Cc3cccs3)CC(O)C2)cc1` (centres undefined) was 27.5%; that for `Cc1cc(C)n(CCN(C)Cc2c[nH]nc2-c2ccc3c(c2)OCO3)n1` was 26.7%. Consider `CN(Cc1cccc(F)c1)S(=O)(=O)N1CCOCC1`, for which the INHIBITION came to -26.1%. As to `COc1ncc(NCc2ccc(F)cc2)cc1C(N)=O`, the INHIBITION came to -5.1%. Turning to `CCSc1ccc(C(C)NC(=O)CNS(C)(=O)=O)cc1` (centres undefined), the INHIBITION turned out to be 51.7%. As to `O=C(CN(CC(O)c1ccc(F)cc1)C1CC1)NCc1cccs1` (centres undefined), the INHIBITION was 65.4%. For `Cn1c(CN2CCOC[C@H]2c2nc(C(C)(C)C)co2)nc2ccccc21` the value was 52%. The value for `Cc1nc(CN(C)S(=O)(=O)c2ccccc2C(F)(F)F)no1` was 11.3%; that for `Cn1ccnc1CN1CC[C@@H](NS(C)(=O)=O)[C@@H]1Cc1cccnc1` was 13.6%; that for `CCS(=O)(=O)N1CCCC(Cc2cnccn2)C1` (centres undefined) was 56%.

As for `Cc1nc(C2CCCN(C(=O)c3ccoc3)C2)no1` (centres undefined), the INHIBITION is on record as 11.6%. The value for `COC(=O)CCC(=O)N1CCC2(CN(Cc3ccccc3F)C2)C1` was 22.4%; that for `CC(Cn1cccn1)n1cnc2cccc(Cl)c2c1=O` (centres undefined) was 36.6%; that for `Cc1ccccc1CN1CCCC1c1cccc(Nc2nccs2)n1` (centres undefined) was 71.8%. For `c1ccc(Cc2noc(CN3CCOC(Cn4cncn4)C3)n2)cc1` (centres undefined) the value was 13.3%; for `CC(C)(C)c1ncc(CNCC2CCCN2c2cccnn2)s1` (centres undefined), 31.3%. The value for `CCOCCCNCc1cc(O)c2cc(C)ccc2n1` was 0.672%. Consider `O=c1cc(N2CCCC2)cnn1CC(F)F`, for which the INHIBITION is recorded as 73.2%. The value for `CNC(=O)C1Cn2ccnc2C2(CCN(Cc3c(C)noc3C)CC2)O1` (centres undefined) was 3.11%. For `CC(C)c1nccn1C(C)C(=O)N1CCN(c2cnccn2)CC1` (centres undefined) the value was -6.28%; for `O=C(NC1CC1)C1CCCN(c2cccc(C(F)(F)F)n2)C1` (centres undefined), -28.8%. The value for `O=C(Nc1ccccc1)[C@H]1C[C@H]2CN(Cc3cccnc3)C[C@@H]1O2` was 59%; that for `Oc1cccc(CNCC2CCCO2)c1` (centres undefined) was 35.5%; that for `O=C(CNC(=O)c1ccoc1)NCCOc1ccc2c(c1)CCC2` was -112%. `O=C(c1ccccn1)N1CC(S(=O)(=O)c2ccc(Cl)cc2)C1`: the INHIBITION is listed as -54.7%. For `CC(C)Nc1cc(-c2c[nH]nc2C2CCN(C(=O)C3CC3)C2)ccn1` (centres undefined) the value was 87.85%; for `Cc1cccc(CN2CCC3(CCCN(C(=O)NC4CC4)C3)C2=O)n1` (centres undefined), 0%.

The record behind these values is ChEMBL document CHEMBL4513216, “Probing the Open Global Health Chemical Diversity Library for Multistage-Active Starting Points for Next-Generation Antimalarials” (ACS Infect Dis, 2020).
